Data published in the supplement of paper PMC6555819.

Experiments:
Experiment in all cases: PBM binding z-score (relative to random genomic background probes); higher = stronger binding; sequences stand for … in GC…GCGATTGACAGCGTAGAATGAAGG
[1] = test system: RARb homodimer (NR concentration 270 nM)
Outline: (§1)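 Regression normalization was applied to scanned fluorescence from custom Agilent 4×180K protein-binding microarrays. Before scanning, arrays were incubated 1 h with ligand-free nuclear receptor dimers, and binding was detected with antibodies against each partner (one per run). Binding z-scores use the random background probes as reference.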

[2] = test system: RARg:RXRa (NR concentration 270 nM, RXRa partner concentration 90 nM)
Outline: as §1

[3] = test system: RARg homodimer (NR concentration 270 nM)
Outline: as §1

[4] = test system: RXRa DBDmut IVT, anti-RXR (DBD mutation: RXRa K156A/R161A, NR concentration 90 nM)
Outline: as §1

[5] = test system: RXRa homodimer (NR concentration 180 nM)
Outline: as §1

[6] = test system: THRa:RXRa (NR concentration 90 nM, RXRa partner concentration 90 nM)
Outline: as §1

[7] = test system: THRa homodimer (NR concentration 90 nM)
Outline: as §1

[8] = test system: VDR homodimer (NR concentration 270 nM)
Outline: as §1

Sequence	PBM binding z-score [1]	PBM binding z-score [2]	PBM binding z-score [3]	PBM binding z-score [4]	PBM binding z-score [5]	PBM binding z-score [6]	PBM binding z-score [7]	PBM binding z-score [8]
CAAACTAGGTCAGGAAAGGTCAAAGTCGAATGAC	5.66	6.84	7.48	1.51	6.81	4.74	1.62	3.13
TCTCGGAGGACACGAATGTCAGAGCTTTCCAGAG	0.771	0.642	1.42	0.518	0.168	1.23	0.52	-0.491
ATCTCTAGGTAAAAGTTCAGTGAGTCCCGAGGAT	2.32	1.86	1.93	0.855	1.73	1.13	0.291	2.34
GCGACAGGGGCATCAGCAGGTTACCATAACTTAA	1.23	1.9	0.934	0.988	0.871	1.61	0.015	0.188
ACTATTAGTTGAGACGAGGGCACCCGATAGGTTG	1.01	0.598	1.02	0.586	0.681	2.57	0.574	0.89
TCTTGTAGATCAATAGAGGTTAAGTAAGTGCGCT	1.37	0.902	0.6	0.824	1.49	3.1	-0.295	0.563
CGAACGAGGGCATGAGCTGATAGCAAATGCCGAT	0.6	1.19	1.39	1.96	1.06	1.15	-0.325	0.803
AGTACAGGGTCACTAGGCCAGAGTAGGTACGAAT	3.49	5.25	5.26	2.61	5.43	3.41	1.04	2.39
CGAACTAGGTCAAGGACAGGGAATCTCCGCACGC	3.19	4.09	5.13	1.35	2.84	3.13	2.25	0.294
GCGACTGGGGCAAAGCAGGTTATCATAAGGTTGG	0.97	0.559	0.655	-0.0158	0.368	2.9	0.0261	-0.46
CCTACTGGGCCATTCATAGGTCATTGATCATATG	2.77	2.41	1.78	0.112	1.56	1.6	0.0409	0.415
CAAACTAAGTCACGAAAGGTCAAAGTCGAATGAC	5.04	6.02	5.67	0.992	6.79	4.42	1.2	2.58
TGTCAAAATTCAAAGGTAACGTAAGTATCCACAC	0.464	0.501	0.807	-0.417	0.772	1.16	-0.046	0.102
TCTAGTTGGTCACGGAGGTCACACCCGACGGGTA	3.93	4.53	4.61	0.865	4.68	3.44	2.28	3.22
TCTCGGAGGACACGAAGGTCAGAGGTTTCCAGAG	4.01	3.24	3.9	0.797	2.29	3.07	1.17	1.73
TCTAGCAGGCCAGAGGGTCATTCAAGAGGTACGG	2.65	2.78	2.02	0.504	2.87	1.83	-0.373	1.28
AATACAGGGTCACAAGGCCAGAGTAGGTACGAAT	3.8	6.03	5.53	3.06	6.78	3.86	1.78	2.64
ACTATTAGTTGAGACAAGGGCAACCGATAGGTTG	1.01	0.568	0.799	0.0242	0.407	1.96	-0.191	0.496
AATGCAGGGTCACTAGGCCAGAGTAGGTACGAAT	3.32	5.29	4.82	2.75	5.37	3.27	0.736	2.33
AAAATGAGGTTATTAAGATCAGGGAATTGCGGTC	0.725	1.16	0.933	2.27	1.78	2.28	0.636	1.19
TCATATAGGTAATACAGGTGAAAGGCGGCATCTA	0.722	0.622	0.526	1.84	1.32	0.852	0.543	0.774
CTTCCAAGGTCAAGGTCAGTGAAAGAGACTCGAA	5.12	6.79	7.26	3.07	6.55	4.54	3.64	2.79
GCTAGCAGGCCATTTGGGCCACTCAATGACGGGC	-0.576	-0.489	0.0153	-0.353	-0.706	-0.537	-1.01	-0.669
CAAACTAGGTCACCGGAAGTTCAAAGTCCGCATG	4.69	7	6.24	2.68	4.64	3.85	2.14	4.8
CCTAGTTGGTCAAGGTCACCCACGCTATAGGTAC	4.38	4.42	4.75	1.81	4.47	4.22	4.66	4.05
ACTAGTTGGTCAGCTGAGGTCACATACAATTCGG	4.32	3.83	3.84	1.5	3.53	4.98	4.72	3.28
AGAAAGAGGTTATACGTAGATCAGGGAAGAAAGT	1.42	2.21	1.59	1.23	2.93	1.52	0.336	0.623
ATATGTAGGTTAGCCGGGGTCATTCAGACTAGGC	4.07	4.69	3.57	2.39	6.32	5.21	2.99	5.54
GCAGACAGGTGAAACGCAAGTAACTCAGGGTGGC	-0.222	0.227	0.311	-0.514	0.606	0.23	-0.701	-0.62
